Screens: PubChem BioAssay, National Center for Advancing Translational Sciences (NCATS)
Compounds with a hit are over-represented: about 12% of the library has one in this group of screens.
BAZ2B block: blocks human BAZ2B; AlphaScreen BAZ2B-H3K14Ac peptide displacement; AID 504333; Potency, µM (doses to about 114 µM), for inactives: at the top dose activity change, negative = inhibition, actives largely listed as inhibitors; 360,000 tested, 4.4% active; Q9UIF8; note: % is set by controls: 0 for no effect and ±100 for the full control effect; nearly all actives have a fitted effect of over 60% in size
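Multi-concentration screen (max 110 uM) measuring displacement of acetylated histone H3 peptide from BAZ2B by AlphaScreen, using 50 nM protein, 50 nM peptide and 10 ug/mL streptavidin donor plus Ni-chelate acceptor beads.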
HP1b binding inh: HP1-beta chromodomain-methylated histone interaction inhibition; AlphaScreen HP1-beta / biotin-H3K9me3 peptide binding; Potency, µM (doses to about 114 µM), inactives show at the top dose activity change, negative = inhibition, most hits filed as inhibitors; 390,000 tested, 0.56% active; AID 540317; note: nearly all actives have a fitted effect of over 70% in size
Target sequence (P83916 whole entry, looked up): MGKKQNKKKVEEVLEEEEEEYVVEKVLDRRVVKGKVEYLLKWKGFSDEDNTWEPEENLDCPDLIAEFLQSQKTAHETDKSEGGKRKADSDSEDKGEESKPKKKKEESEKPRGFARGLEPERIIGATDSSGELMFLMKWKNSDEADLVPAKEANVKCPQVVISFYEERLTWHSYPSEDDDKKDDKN
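Compound inhibition of the preformed complex between 50 nM HP1-beta and 50 nM biotinylated H3K9me3 peptide was read by AlphaScreen. Buffer was PBS pH 7.4 with 0.01% Tween-20. Incubations ran 30 min at room temperature, with 10 ug/mL donor/acceptor beads.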
G9a block: inhibitors of human histone lysine methyltransferase G9a. G9a H3K9 monomethylation, AlphaScreen, 2 h. AID 504332. 350,000 tested, 8.8% active. Potency, µM (doses to about 102 µM), for inactives: at the highest dose activity, negative = inhibition, hits mostly inhibitors; note: % is set by controls: 0 for no effect and ±100 for the full control effect; nearly all actives have a fitted effect of over 75% in size
Target sequence (Q96KQ7 913-1193 limits assumed): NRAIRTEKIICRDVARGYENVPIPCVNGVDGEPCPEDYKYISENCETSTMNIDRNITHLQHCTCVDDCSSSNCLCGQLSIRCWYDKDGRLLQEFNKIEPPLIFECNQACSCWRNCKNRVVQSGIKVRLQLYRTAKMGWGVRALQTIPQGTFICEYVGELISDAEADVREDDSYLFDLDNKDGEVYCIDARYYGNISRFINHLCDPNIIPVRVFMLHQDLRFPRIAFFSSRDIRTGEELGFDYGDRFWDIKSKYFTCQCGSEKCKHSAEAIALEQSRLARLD
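Quantitative HTS format: methyltransferase activity on a biotin-tagged H3K9 peptide is measured by AlphaScreen, using a rabbit anti-monomethyl-H3K9 antibody with streptavidin donor and anti-IgG acceptor beads. Final levels are 20 nM enzyme, 500 nM peptide, 20 uM SAM; 2 h RT.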
JMJD2A Tudor: JMJD2A Tudor domain (human) inhibition; Potency, µM (series often up to 114 µM), inactives show at the top dose activity change, negative = inhibition, most hits filed as inhibitors; AlphaScreen JMJD2A-Tudor / H3K4me3 peptide binding; AID 504339; 390,000 tested, 4.4% active; O75164; note: % is set by controls: 0 for no effect and ±100 for the full control effect; nearly all actives have a fitted effect of over 50% in size
L3MBTL1 block: inhibitors of human L3MBTL1; AlphaScreen L3MBTL1–H3K9me1 peptide binding; AID 485360; Q9Y468; 230,000 tested, 0.66% active; Potency, µM (titrated, usually from 57.1 µM), for inactives: at the highest dose activity, negative = inhibition, usual class: inhibitors; note: % is set by controls: 0 for no effect and ±100 for the full control effect; nearly all actives have a fitted effect of over 60% in size
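First, the protein-peptide complex forms for 30 min at room temperature (L3MBTL1 50 nM, biotinylated H3K9me1 peptide 75 nM). Next, compounds are pin-transferred and incubated 30 min. Finally, AlphaScreen beads are added and read after 30 min.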
Sfp PPTase inh: blocks B. subtilis Sfp PPTase activity; Biochemical Sfp PPTase activity, qHTS; 310,000 tested, 3.5% active; Potency, µM, inactives show largest response in the series, negative = inhibition, hits mostly inhibitors; Q9F4F7;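 note: the enzyme is Sfp with the accession as filed and its product quenches rhodamine fluorescence; 0% = enzyme reaction without inhibitor and -100% = no enzyme wells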
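After 15 min at room temperature with compound, 15 nM Sfp received 5 uM rhodamine-CoA plus 12.5 uM BHQ-2-ybbR (50 mM Hepes pH 7.6, 10 mM MgCl2). Rate came from the fluorescence difference over 30 min, ex 525/em 598 nm.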
* = called active by the depositor; ? = inconclusive; nt = no result shown; ! = not confirmed by another sample; [ ] = remark or other dose. Calls come from the whole dose curve; as a rule, active = well fitted curve in the direction sought with a large enough effect; inconclusive = small, poorly fitted or top-dose-only effect, or another doubt; inactive = no such curve, though single readings can be large; an effect the other way counts as inactive or inconclusive. Potency is the fitted concentration of half-maximal effect.

SMILES	BAZ2B block	HP1b binding inh	G9a block	JMJD2A Tudor	L3MBTL1 block	Sfp PPTase inh
CCN(C(=O)CSc1nnc(Cn2nnc3ccccc32)o1)c1nc(C)cs1	15%	-4%	?	-3%	-2%	20µM*
O=C1CCCC2=C1Sc1ccccc1N2	45µM*	-21%	nt	-36%	-19%	?
CSc1ncc(C(=O)Nc2cc(C)cc(C)c2)c(-c2ccccc2)n1	5%	-11%	8%[59 µM]	-21%	nt	nt
COc1ccc2cc(CCNC(=O)c3ccc(S(=O)(=O)N4CCCC4)cc3)c(=O)[nH]c2c1	-4%	17%	12%	-1%	nt	12%
CCOC(=O)CSc1nc(N)c2c3c(sc2n1)CCCC3	9%	22%	71µM*	1%	nt	-5%
CSC1=NS(=O)(=O)c2c(C)nn(C)c2S1	50µM*	13µM*	1.1µM*	4.5µM*	0%	6.3µM*
COc1ccccc1N=Nc1ccc(O)c2ncccc12	20µM*	10µM*	45µM*	45µM*	nt	1%
CCOc1ccc(NC(=O)c2c(NCc3cccs3)sc3c2CCC(C)C3)cc1 (stereo not drawn)	-38%	26%	?	?	nt	nt
CCCCCCCCCCCCCCCC(=O)NC(C)C	nt	nt	nt	nt	nt	11%
CCCOP(=O)(c1ccc(N(C)C)cc1)C(O)c1cc(OC)ccc1OC (stereo not drawn)	1%	56%	13%	-4%	nt	27%
Cc1ccc(/C=C2/NC(=O)N(Cc3ccccc3)C2=O)s1	?	-1%	?	-11%	-15%	50µM*
COC(=O)c1ccc(C(NC(=O)OCc2ccccc2)/C(=C/[C@@H](C)C(=O)N[C@@H](CO)Cc2ccccc2)c2cccnc2)cc1 (stereo partly drawn)	nt	nt	nt	nt	nt	10%
COc1ccc(CCNc2nc(C)c(C(C)=O)s2)cc1OC	?	?	4µM*	?	nt	16µM*
CC(C)C[C@@H](/C=C/S(C)(=O)=O)NC(=O)[C@H](CC(C)C)NC(=O)[C@H](CC(C)C)NC(=O)OCc1ccccc1	nt	nt	36%[59 µM]	nt	nt	26%
O=C1[C@@H]2Cc3c([nH]c4ccccc34)C(c3cccc([N+](=O)[O-])c3)N2C(=O)CN1C1CCN(Cc2ccccc2)CC1 (stereo partly drawn)	25µM*	nt	32%[0.501 µM]	nt	nt	-3%
c1ccc(CCc2nn3c(Cc4ccccc4)nnc3s2)cc1	-12%	?	?	-24%	-1%	22µM*
CCOC(=O)C(CC)Sc1ncnc2c1c(-c1ccccc1)cn2-c1ccc(OC)cc1 (stereo not drawn)	5%	33%	16%[59 µM]	-4%	nt	nt
Cn1c(CN2CCC(C(N)=O)CC2)c(C#N)c2ccccc21	2%	-6%	-19%[59 µM]	0%[57.1 µM]	-8%	0%
Cc1sc2nc3c4ccccc4c(NCc4ccco4)nn3c(=O)c2c1C	19%	30%	-29%[59 µM]	8%	15%	18µM*
CC(=O)NC(CC(=O)N(C)Cc1cccc(Cl)c1Cl)c1ccccc1 (stereo not drawn)	-8%	27%	-1%[59 µM]	-12%	nt	3%
CC1CCc2ccccc2N1C(=O)c1cccs1 (stereo not drawn)	7%	?	26%[59 µM]	56µM*	nt	19%
Cc1cc(=O)[nH]c(N/N=C/C(C)c2ccccc2)n1 (stereo not drawn)	-27%	-4%	16µM*	1.1µM*	-1%	?
COc1ccc(-c2nc(N)n(C(=O)c3ccccc3)n2)cc1	-21%	34%	-26%	-4%	-6%[11.4 µM]	5%
O=C(CCN1C(=O)/C(=C/c2cccs2)SC1=S)Nc1cccc(C(=O)O)c1	50µM*	-7%	50µM*	-29%	nt	9%
Oc1c(N=Nc2ccccn2)ccc2ccccc12	3.2µM*	5µM*	19%[0.501 µM]	2.8µM*	11µM*	-15%
SMILES	BAZ2B block	HP1b binding inh	G9a block	JMJD2A Tudor	L3MBTL1 block	Sfp PPTase inh
CCOc1ccc(CCNC(=O)c2ccc(Cn3c(=O)c4cccn4c4cccnc43)cc2)cc1	?	31%	-50%[59 µM]	-27%	nt	nt
C=C(C)CNC(=S)Nc1cccc2cnccc12	34%	54%	25%	-1%	12%	-5%
CC(=O)c1ccc(N2Cc3ccccc3C3(CCOCC3)C2=N)cc1	-25%	37%	56µM*	-5%	-4%	13%
Fc1ccccc1OCCn1c(=S)[nH]c2ccccc21	-37%	33%	7.1µM*	?	?	-13%
CCOC(=O)c1sc2nc(N3CCOCC3)c3c(c2c1N)CCC3	7%	11%	6%	9%	4%	?
CC(=O)c1cc2cc(O)ccc2o1	-30%	25%	?	1%	-7%	4%
Cn1c(SCc2ccc(C(F)(F)F)cc2)nc2c([nH]c3ccccc32)c1=O	-1%	22%[57 µM]	9%[59 µM]	?	nt	nt
CCN(CC)C(=O)C1=C(C)NC(=S)NC1c1cccs1 (stereo not drawn)	-5%	13%	?	-16%	10%	0%
COc1ccc(N2CCN(C(=O)c3ccc(NC(=O)c4nsc5ccccc45)cc3)CC2)cc1	?	-13%[57 µM]	10µM*	?	nt	nt
N#C/C(=C\c1cccnc1)C(=O)Nc1cccc(Cl)c1	-9%	24%	-37%	0%	9%	-7%
CCc1ccccc1N1CC(c2nc3ccccc3n2CCCOc2ccc(Cl)cc2)CC1=O (stereo not drawn)	-13%	9%	-36%[59 µM]	-28%	nt	nt
Cc1csc(=Nc2cccnc2)n1Cc1ccco1	45µM*	-10%	-38%	-19%	nt	-10%
COC(=O)c1ccccc1-c1ccc(/C=N/Nc2nc(N3CCCC3)nc(N3CCCC3)n2)o1	-14%	19%	nt	-15%	8%	-10%
O=C(Nc1ccc(N2CCCCC2)cc1)c1ccc([N+](=O)[O-])o1	28µM*	?	40µM*	11µM*	nt	7%
CCCCNC(=O)CCC(=O)NNc1nc2ccccc2c2nc(C)nn12	-3%[57.1 µM]	48%	25µM*!	-6%	0%	24%
Cc1ccc(-n2c(-c3cn(C)nc3C)n[nH]c2=S)cc1	-20%	nt	?	nt	nt	-13%
O=C(Nc1cc(Cl)ccc1-n1cncn1)c1cc(F)cc(F)c1	9%	12%	50µM*	-5%	1%	nt
O=C(CCN1C(=O)/C(=C/c2cccs2)SC1=S)Nc1ccc(C(=O)O)c(O)c1	56µM*	27%	45µM*	7%	nt	-16%
N=C(N)SCCN=C(N)N	nt	nt	nt	nt	nt	3%
NNC(=O)c1nc[nH]c1C(=O)Nc1ccccn1	2.5µM*	38%	-31%	2.8µM*	?	26%
Oc1ccc(N=Nc2ccccc2-c2nn[nH]n2)c(O)c1	50µM*	-5%	35µM*	?	nt	15%
